# Screening data: PubChem BioAssay, National Center for Advancing Translational Sciences (NCATS)
# Only some compounds are listed: those with a hit (about 19% of all), similar ones and a draw of the others.
# KB-V1 MDR tox: qHTS assay for MDR1-selective chemotherapeutics: Primary screen using the drug-selected MDR subline cells KB-V1. KB-V1 MDR cells viability, CellTiter-Glo, 72 h. Potency, µM (highest dose often 46.1 µM), hits mostly cytotoxic. actives 3.4% (n = 400,000). AID 1347076, 2019; note: nearly all actives have a fitted effect of over 60% in size
#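 Drug-selected KB-V1 cells, grown in DMEM lacking phenol red with 10% FBS, receive compound titrations; after three days at 37 degrees C, surviving cell ATP is quantified by CellTiter-Glo luminescence and responses normalized and curve-fitted.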
# HT1080 IDH1KD tx: qHTS for induction of synthetic lethality in tumor cells producing 2HG: qHTS for the HT-1080-IDH1KD cell line; HT-1080 IDH1 knockdown viability, ATP luminescence, 48 h; Potency, µM (titrated, usually from 46.1 µM), inactives show top-dose activity, negative = toxicity, most hits filed as cytotoxic; actives 2% (n = 360,000);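 note: 0% = DMSO wells and -100% = cell-free medium wells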
#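 IDH1KD HT-1080 cells, 750/well, RPMI + 5% FBS; compound pinned after 2 h settling; 48 h, 37 °C; CellTiter-Glo luminescence; % activity normalised to DMSO and no-cell wells; curves fitted, classed by r2 and efficacy.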
# TDP1 cell CPT: qHTS for Inhibitors of human tyrosyl-DNA phosphodiesterase 1 (TDP1): qHTS in cells in presence of CPT; Potency, µM (titrated, usually from 46.2 µM), for inactives: top-dose activity change, negative = growth inhibition, actives largely listed as inhibitors; actives 12% (n = 420,000); chicken DT40 Tdp1-/-;hTDP1 cells + 20 nM CPT, ATP luminescence, 48 h; AID 686979, 2013; note: nearly all actives have a fitted effect of over 55% in size
#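 Cell growth measured by CellTiter-Glo luminescence after a minimum 48 h, 37 C compound exposure with 20 nM CPT in Tdp1-knockout DT40 cells stably expressing hTDP1, seeded 400/well; qHTS titration format.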
# KB-3-1 cytotox: qHTS assay for MDR1-selective chemotherapeutics: Primary screen using the parental adenocarcinoma cell KB-3-1. Potency, µM (doses to about 46.1 µM), hits mostly cytotoxic. AID 1347075, 2019. actives 1.4% (n = 400,000). KB-3-1 viability, CellTiter-Glo ATP luminescence, 72 h; note: nearly all actives have a fitted effect of over 60% in size
#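 Parental KB-3-1 adenocarcinoma cells in phenol-red-free DMEM with 10% FBS were pin-treated with compounds at several concentrations, incubated 72 h at 37 °C, and viability read by CellTiter-Glo luminescence; concentration-effect curves were fitted after normalization.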
# TDP1 cell noCPT: qHTS for Inhibitors of human tyrosyl-DNA phosphodiesterase 1 (TDP1): qHTS in cells in absence of CPT; DT40 Tdp1-/- hTDP1 cells, no CPT, ATP luminescence, 48 h; Potency, µM (highest dose often 46.2 µM), without a hit: at the top dose activity change, negative = growth inhibition, most hits filed as inhibitors; actives 15% (n = 420,000); AID 686978, 2013; note: nearly all actives have a fitted effect of over 55% in size
#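 Compound effects on proliferation are scored in DT40 Tdp1-/-;hTDP1 cells in the absence of CPT. ATP levels (CellTiter-Glo luminescence) are recorded after a ≥48 hr, 37 °C incubation.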
# HT1080-NT tox: qHTS for induction of synthetic lethality in tumor cells producing 2HG: qHTS for the HT-1080-NT fibrosarcoma cell line; HT-1080-NT fibrosarcoma viability, CellTiter-Glo ATP luminescence, 48 h; Potency, µM (doses to about 46.1 µM), for the others: at the top dose activity, negative = less viability, hits mostly cytotoxic; actives 1.6% (n = 360,000);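 note: NT is the 2HG producing partner of a matched IDH1 knockdown line; 0% = DMSO-treated cells and -100% = media-only wells without cells; nearly all actives have a fitted effect of over 55% in size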
#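 Read-out is CellTiter-Glo luminescence after 10 minutes at room temperature, following 48 hours' compound treatment of HT-1080-NT cells (750 cells/well, RPMI, 5% FBS, 37 degrees C).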
# An asterisk follows results filed as active; i = inactive; u = inconclusive; x = not tested or not shown. Calls come from the whole dose curve; as a rule, active = well fitted curve in the direction sought with a large enough effect; inconclusive = small, poorly fitted or top-dose-only effect, or another doubt; inactive = no such curve, though single readings can be large; an effect the other way counts as inactive or inconclusive. Unless noted, % is set by controls: 0 for no effect and ±100 for the full control effect; potency is the fitted concentration of half-maximal effect.
SMILES,KB-V1 MDR tox,HT1080 IDH1KD tx,TDP1 cell CPT,KB-3-1 cytotox,TDP1 cell noCPT,HT1080-NT tox
COc1cccc(NC(=O)C2(C)CCCN2C(=O)C(C)C)c1OC (centres undefined),i,16%,-1%,i,-9%,22%
CCCCn1c(=NC(=O)c2cccnc2)c(C#N)cc2c(=O)n3cccc(C)c3nc21,u,3%,-3%,i,u,3%
COc1cccc(N(CC(=O)NC2CCCCC2)C(=O)CCC(=O)Nc2nc(C)cs2)c1,i,-17%,-30%,i,u,-11%
CC(C)c1ccc(/C=c2\sc3nc(-c4ccncc4)nn3c2=O)cc1,i,11%,u,i,12µM*,7%
COc1cccc(CN(C)C(=O)CNC(=O)c2cccs2)c1OC,u,11%,4%,i,-2%,7%
O=C(NCC1CCCN(Cc2ccccc2F)C1)c1cccc(C(F)(F)F)c1 (centres undefined),i,1%,-28%,u,4%,4%
COc1ccc(NC(=O)CSc2nnc(C3CC3)n2N)cc1,i,3%,9%,i,-3%,12%
Cc1ccc(NS(=O)(=O)c2cc3c(cc2N(C)C)CCC(=O)N3)cc1C,i,x,x,i,x,x
CCN(CC)C(C)C(=O)Nc1c2c(cc3c1CCC3)CCC2 (centres undefined),9.2µM*,1%,-27%,i,-15%,0%
Cc1ccc(OCC(=O)NCC(c2ccc(Cl)cc2)N2CCCCC2)cc1 (centres undefined),i,x,u,i,u,x
COc1ccc(C(CNC(=O)c2cccc(Br)c2)N2CCCC2)cc1 (centres undefined),u,-1%,u,i,u,3%
Cc1[nH]c2ccccc2c1/C=N/Nc1nc(Nc2ccccc2)nc(N2CCOCC2)n1,u,u,8.2µM*,u,6.5µM*,u
COc1ccc(OC)c(N(CC(=O)Nc2ccccc2)S(=O)(=O)c2ccccc2)c1,u,-2%,u,i,u,2%
CCOc1cc(Br)c(C(C)NC(=O)c2cccnc2)cc1OCC (centres undefined),i,-4%,18µM*,i,23µM*,-9%
N=C(N)SCc1ccccn1,i,9%,u,i,-29%,5%
CNC(=S)N/N=C/c1cc(C)n(-c2ccc(Cl)c(Cl)c2)c1C,i,-28%,23µM*,i,u,-27%
CC1(C)CC(=O)C(C=NCCN2CCN(C(=O)CCl)CC2)=C(O)C1,i,-1%,u,i,10µM*,-9%
COc1ccc2cc(C[C@@H]3CC[C@@H](CNC(N)=O)O3)ccc2c1,i,0%,-9%,i,-12%,0%
CC(=O)c1c(C)[nH]c(C(=O)OCCCCN2C(=O)c3ccccc3C2=O)c1C,i,u,8.2µM*,i,4.1µM*,-8%
O=S(=O)(c1ccc(C2CCCCC2)cc1)N1CCN(c2cc(Cl)ccc2Cl)CC1,i,x,x,i,x,x
CC1=NC(=O)C(N=Nc2ccccc2C(=O)O)N1c1ccccc1 (centres undefined),i,0%,7.3µM*,i,13µM*,-21%
CC(C)OCCCNC(=S)Nc1ccc(S(N)(=O)=O)cc1,i,0%,23µM*,i,u,5%
Cc1cccnc1C(NC(=O)C1CCN(Cc2cn(C)c3ccccc23)CC1)c1ccc(Cl)cc1 (centres undefined),u,u,4.6µM*,u,4.6µM*,12µM*
CCOC(=O)c1ccc(NC(=O)CSc2nccn2Cc2ccc(OC)cc2)cc1,x,x,15µM*,x,u,x
Cc1cccc(N2CCN(C(=O)c3ccc(Cl)c(S(=O)(=O)NCc4ccco4)c3)CC2)c1C,13µM*,16µM*,u,13µM*,u,u
SMILES,KB-V1 MDR tox,HT1080 IDH1KD tx,TDP1 cell CPT,KB-3-1 cytotox,TDP1 cell noCPT,HT1080-NT tox
CC(=O)N1CCN(c2ccc(NC(=O)c3cccc(Cl)c3Cl)cc2)CC1,i,3%,-20%,i,-21%,-11%
COc1ccc(NC(=O)c2cc(Br)ccc2Cl)c(OC)c1,16µM*,-5%,5%,i,-14%,2%
COc1cccc(C2=Cc3ccc(F)cc3C(CC(C)=O)N2c2ccc(-c3cncnc3)cc2)c1 (centres undefined),u,-6%,13µM*,u,16µM*,-12%
N=c1c2c(-c3ccccc3)c(-c3ccccc3)oc2ncn1CCCN1CCOCC1,23µM*,-22%,21µM*,u,18µM*,-30%
CCN(CC)c1ccc(CN2CCC(C(=O)NCc3ccc(C)cc3)CC2)cc1,u,-26%,15µM*,i,15µM*,u
O=[N+]([O-])c1ccc(N/N=C\c2ccccc2OCc2ccccc2)cc1,i,-4%,u,i,u,-20%
Cc1cc(NC(=O)CSc2nccn2-c2cccc(C)c2C)no1,10µM*,u,u,u,21µM*,u
Cc1ccc(C(C)C)c(OCCNC(=O)c2ccccc2O)c1,u,u,15µM*,i,26µM*,u
CCCCNC(=O)C1c2ccccc2OCC(=O)N1CC(F)(F)F (centres undefined),i,4%,-10%,i,-18%,-6%
CCc1cccc(CC)c1NC(=O)CN1C2CCCC1CC(NC(=O)Nc1cccc(OC)c1)C2 (centres undefined),21µM*,u,18µM*,u,u,u
CCNC1CCC(Nc2ccnc3cc(Cl)ccc23)CC1 (centres undefined),u,u,18µM*,u,9.2µM*,-1%
Cc1ccc(NC(=O)c2ccc3c(c2)C(=O)N(c2cc(C)ccc2C)C3=O)nc1,u,12%,u,i,-11%,17%
COC1C=COC2(C)Oc3c(C)c(O)c4c(O)c(c(CN5CCN(C)CC5)c(O)c4c3C2=O)NC(=O)C(C)=CC=CC(C)C(O)C(C)C(O)C(C)C(OC(C)=O)C1C (centres undefined),i,12%,23µM*,i,21µM*,4%
